Reference: PubChem BioAssay (NCATS)
Residues, ends and D or L forms follow the SMILES beside them. *: point of attachment. Cbz = O=C(OCc1ccccc1)*

Assay: qHTS profiling of the MIPE4 collection as inhibitors of Plasmodium falciparum (DD2) proliferation (Rep 2) (AID 743346)
Conditions: P. falciparum Dd2 in erythrocytes, SYBR Green DNA, 72 h; at 28.5 µM unless noted
Source text: Plasmodium falciparum is a virulent malarial parasite that kills 1-2 million people worldwide each year. Transmitted by mosquitoes, the sporozoite form of the parasite enters the blood stream to infect hepatocytes, where they become merozoites that infect red blood cells (erythrocytes). Within erythrocytes, merozoites begin a […] cycle of growth and division, after which the parasite is released to infect new red blood cells. Gametocytes, which form within erythrocytes as well, circulate in the bloodstream and are ingested by the mosquito, thereby completing the life cycle. To profile malarial isolates for differential chemical responses and to identify inhibitors of malarial growth, an assay that measures P. falciparum growth and replication within erythrocytes was employed. This assay uses a DNA binding fluorescent dye (SYBR Green) to detect parasite DNA following cell lysis. Because mature erythrocytes lack DNA, only Plasmodium-derived DNA is detected.
The SYBR Green viability assay was adapted from a method described previously (Plouffe et al., 2008). For screening 3 ul culture medium was dispensed into 1536 well black clear bottom plates (Aurora Biotechnologies) using a Multidrop Combi (Thermo Fisher Scientific Inc.), 23 nL compounds in DMSO were added by a pin tool (Kalypsys), and 5 ul of erythrocytes infected with P. falciparum (0.3% parasitemia, 2.5% hematocrit final concentration) were added. The plates were incubated at 37 C in a humidified incubator in 5% CO2 for 72 h, and 2 ul lysis buffer (20 mM Tris HCl, 10 mM EDTA, 0.16% saponin, 1.6% triton X, 10X SYBR Green I supplied as 10,000X […] by Invitrogen) was added to each well. The plates were mixed for 25 sec with gentle shaking and incubated overnight at room temperature in the dark. The following morning, fluorescence intensity at 485(14) nm excitation and 535(25) nm emission wavelengths was measured on an EnVision (Perkin Elmer) plate reader. Plate reads were normalized relative to the control inhibitor (0.29 uM artemisinin) and vehicle (DMSO) wells present on each plate and then corrected by an algorithm using vehicle-only control plates at the beginning and end of the compound plate stack.

| SMILES | parasite growth, % of control (lower = inhibition) |
| --- | --- |
| CC(=O)OCC(=O)[C@@]1(O)CC[C@H]2[C@@H]3CCC4=CC(=O)CC[C@]4(C)[C@@H]3C(=O)C[C@@]21C | 122% |
| CCN1CCN(C(=O)N[C@H](C(=O)N[C@@H]2C(=O)N3C(C(=O)O)=C(CSc4nnnn4C)CS[C@@H]23)c2ccc(O)cc2)C(=O)C1=O | 57.9% [at 9.64 µM] |
| CN(N=O)C(=O)N[C@H]1C(O)OC(CO)[C@@H](O)[C@H]1O (stereo not given in full) | 114% |
| Cn1cnc(=N)c2[nH]cnc21 | 7.19% |
| FC(F)(F)c1ccc(Nc2nc3ccc(Oc4ccnc(-c5ncc(C(F)(F)F)[nH]5)c4)cc3[nH]2)cc1 | 15.3% |
| COc1ccnc2[nH]cc(C(=O)C(=O)N3CCN(C(=O)c4ccccc4)C[C@@H]3C)c12 | 86.4% |
| COc1ccc(C=Cc2cc(OC)c(OC)c(OC)c2)cc1NC(=O)[C@H](N)CO | 79.9% |
| CC[C@@]1([C@@H]2O[C@@H]([C@H]3O[C@@](O)(CO)[C@H](C)C[C@H]3C)C[C@H]2C)CC[C@H]([C@]2(C)CC[C@]3(C[C@H](O)[C@@H](C)[C@@H]([C@@H](C)[C@@H](OC)[C@H](C)C(=O)O)O3)O2)O1 | 9.17% [at 9.64 µM] |
| COc1cc(OC)cc(-c2ccc3ncc4ccc(=O)n(-c5ccc(N6CCNCC6)c(C(F)(F)F)c5)c4c3c2)c1 | 18.6% |
| CC(C=CC(=O)NO)=C[C@@H](C)C(=O)c1ccc(N(C)C)cc1 | 9.43% |
| Oc1cc(-c2nc(-c3ccccc3)[nH]c2-c2ccncc2)ccc1Cl | 8.42% |
| Oc1ccc([C@@H]2Oc3ccc(O)cc3[C@@H]3CCC[C@@H]32)cc1 | 47% |
| C=Cc1c(C)c2cc3nc(cc4[nH]c(cc5nc(cc1[nH]2)C(C)=C5CCC(=O)O)c(CCC(=O)OC)c4C)[C@@]1(C)C3=CC=C(C(=O)OC)[C@H]1C(=O)OC | 6.94% |
| Cc1ccccc1C(=O)Nc1ccc(C(=O)N2CCCC(O)c3cc(Cl)ccc32)c(C)c1 (stereo not given) | 46% |
| COc1cc([C@@H]2c3cc4c(cc3[C@H](O)[C@H]3COC(=O)[C@@H]23)OCO4)cc(OC)c1OC | 29.1% |
| COc1cc2ncnc(Nc3cccc(Br)c3)c2cc1OC | 48.9% |
| CC(=O)N[C@@H]1[C@H](O[C@@H]2c3ccc(c(Cl)c3)Oc3cc4cc(c3O[C@H]3O[C@H](CO)[C@@H](O)[C@H](O)[C@H]3NC(=O)CCCCCCCC(C)C)Oc3ccc(cc3Cl)C[C@H]3NC(=O)[C@H](N)c5ccc(O)c(c5)Oc5cc(O)cc(c5)[C@H](NC3=O)C(=O)N[C@H]4C(=O)N[C@H]3C(=O)N[C@@H]2C(=O)N[C@@H](C(=O)O)c2cc(O)cc(O[C@H]4O[C@H](CO)[C@@H](O)[C@H](O)[C@H]4O)c2-c2cc3ccc2O)O[C@H](CO)[C@@H](O)[C@@H]1O | 159% |
| CCCCCCCCCCCC(CC1OC(=O)C1CCCCCC)OC(=O)C(CC(C)C)NC=O (stereo not given) | 17% |
| O=C1CSC(=O)N1C(CCc1ccncc1)COc1ccc(-c2cccc([N+](=O)[O-])c2)cc1 (stereo not given) | 32.8% |
| NC[C@H]1O[C@H](O[C@H]2[C@@H](O)[C@@H](O[C@H]3O[C@H](CO)[C@@H](O)[C@H](N)[C@@H]3O)[C@H](N)C[C@@H]2N)[C@H](N)C[C@H]1O | 78% |

| SMILES | parasite growth, % of control (lower = inhibition) |
| --- | --- |
| CC(C)N(CC[C@H](c1ccccc1)c1cc(CO)ccc1O)C(C)C | 26.5% |
| CC[C@H]1OC(=O)[C@H](C)[C@@H](O[C@H]2C[C@@](C)(OC)[C@@H](O)[C@H](C)O2)[C@H](C)[C@@H](O[C@@H]2O[C@@H](C)C[C@H](N(C)C)[C@@H]2O)[C@](C)(O)C[C@@H](C)C(=O)[C@H](C)[C@@H](O)[C@]1(C)O | 47.1% |
| C[C@H](NC(=O)[C@@H](O)c1cc(F)cc(F)c1)C(=O)N[C@@H]1C(=O)N(C)c2ccccc2-c2ccccc21 | 27.7% |
| C=CC(=O)Nc1cccc(Nc2nc(NC3CCC(N(C)C)CC3)nc3c2ncn3C(C)C)c1 (stereo not given) | 35.4% |
| CC(C)c1cc(C(C)C)c(CC(=O)NS(=O)(=O)Oc2c(C(C)C)cccc2C(C)C)c(C(C)C)c1 | 80.1% |
| C=C(C)[C@@H]1CC[C@]2(C)CC[C@]3(C)[C@H](CC[C@@H]4[C@@]5(C)CC[C@H](O)C(C)(C)[C@H]5CC[C@]43C)[C@@H]12 | 73.8% |
| CN(C)CC(=O)N1CCC(c2ccc(NC(=O)c3ncc(C#N)[nH]3)c(C3=CCCCC3)c2)CC1 | 12.3% |
| CC(C)C[C@H](NC(=O)[C@@H](NC(=O)c1cccc(-c2ccccc2)n1)[C@@H](C)O)B(O)O | 7.67% |
| CC(C)C[C@@H](C=O)NC(=O)[C@H](CC(C)C)NC(=O)[C@H](CC(C)C)NC(=O)OCc1ccccc1 (Cbz-Leu-Leu-Leu-aldehyde) | 8.46% |
| O=C(O)CCCCC(CCSCc1ccccc1)SCc1ccccc1 (stereo not given) | 61.5% |
| Nc1cccc2c1C(=O)N(C1CCC(=O)NC1=O)C2=O (stereo not given) | 113% |
| C=CCNC1=C2C[C@@H](C)C[C@H](OC)[C@@H](O)[C@@H](C)C=C(C)[C@H](OC(N)=O)[C@@H](OC)C=CC=C(C)C(=O)NC(=CC1=O)C2=O | 9.89% |
| O=C(O)CCCCCC(=O)NN=C1CCCC1 | 194% |
| COc1ccc(C(C)=O)c(O)c1 | 131% |
| C[C@]12C=CC(=O)N[C@@H]1CC[C@H]1[C@H]3CC[C@@H](C(=O)Nc4cc(C(F)(F)F)ccc4C(F)(F)F)[C@@]3(C)CC[C@@H]12 | 23.9% |
| Cc1coc2c1C(=O)C(=O)c1c-2ccc2c(C)cccc12 | 15.4% |
| CC(=O)NCC(=O)N1[C@H]2CC[C@H]1c1cc(Nc3ncc(C(F)(F)F)c(NC4CCC4)n3)ccc12 | 12.7% |
| Cc1ccc2nc(NCCN)c3ncc(C)n3c2c1 | 33.4% |
| c1cc(CN2CCCNCCNCCCNCC2)ccc1CN1CCCNCCNCCCNCC1 | 74% |
| CCc1nc(-c2cccc(C)c2)c(-c2ccnc(NC(=O)c3ccccc3)c2)s1 | 49.3% |
